KLK7 zymogen act: proKLK7 zymogen activators, primary screen, biochemical, fluorescence intensity; purified proKLK7, EDANS-DABCYL substrate fluorescence; 100% is mature enzyme control, 0% vehicle; AID 652039, 2013; activation, % at 7 µM; Kallikrein-7 (Homo sapiens), P49862; 370,000 tested, 0.9% active;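 active = activation above the mean of all tested compounds plus 3 SD, computed per campaign excluding outliers beyond control limits, cut at about 13% in these data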
Target sequence (P49862 whole entry, looked up): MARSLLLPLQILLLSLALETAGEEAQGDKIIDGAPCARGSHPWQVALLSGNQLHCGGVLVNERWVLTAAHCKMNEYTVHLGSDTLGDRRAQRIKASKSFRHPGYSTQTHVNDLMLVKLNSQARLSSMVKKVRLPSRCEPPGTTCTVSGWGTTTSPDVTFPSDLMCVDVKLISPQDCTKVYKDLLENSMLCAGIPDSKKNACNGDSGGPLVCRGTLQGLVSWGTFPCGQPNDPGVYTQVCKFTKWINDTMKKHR
ADAM17 inh: ADAM17 inhibitors, primary screen, biochemical, QFRET; 370,000 tested, 0.83% active; inhibition, % at 6.95 µM; recombinant ADAM17, EDANS/DABCYL FRET peptide cleavage; Disintegrin and metalloproteinase domain-containing protein 17 (Homo sapiens), P78536; AID 720648, 2013;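 active = inhibition above the mean of compounds lying between control limits plus 3 SD, set per campaign, cut at about 8.5% in these data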
PLCg1 inh: PLC-gamma1 enzyme inhibitors, primary screen, biochemical, fluorescence, purified enzyme; 1-phosphatidylinositol 4,5-bisphosphate phosphodiesterase gamma-1 (Homo sapiens), P19174; fluorogenic substrate; inhibition, % at 12.2 µM; 370,000 tested, 0.84% active; in the data active = inhibition above about 9.5%
ADAM10 inh: human ADAM10 inhibitors, primary screen, biochemical, QFRET, HTS | recombinant ADAM10, EDANS/DABCYL FRET peptide cleavage, 3 h | inhibition, % at 7 µM | Disintegrin and metalloproteinase domain-containing protein 10 (Homo sapiens), O14672 | 370,000 tested, 0.62% active | AID 720582, 2013;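 active = inhibition above a per-campaign cutoff equal to the mean of compounds falling between control-based bounds plus 3 SD, cut at about 20% in these data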
PLC-beta3 inh: human PLC-beta3 inhibitors, primary screen, biochemical, fluorescence; 1-phosphatidylinositol 4,5-bisphosphate phosphodiesterase beta-3 (Homo sapiens), Q01970; Purified PLC-beta3, fluorogenic substrate; inhibition, % at 12.2 µM; 370,000 tested, 0.18% active; in the data active = inhibition above about 11%
KLK7 act conf: proKLK7 zymogen activators, confirmation, biochemical, fluorescence intensity, triplicate. purified proKLK7, EDANS-DABCYL substrate fluorescence; scaled: vehicle 0, mature enzyme 100. 3,200 tested, 68% active. activation, % at 7 µM. shares compounds with KLK7 zymogen act;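 active = activation, as change over the incubation, above the mean of all tested compounds plus 3 SD, cut at about 13% in these data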
EDANS-DABCYL int: EDANS-DABCYL substrate optical interference, artefact control for kallikrein-7 zymogen activator project, biochemical, fluorescence intensity, high throughput | shares compounds with KLK7 zymogen act | AID 686952, 2013 | activation, % at 7 µM | 3,200 tested, 80% active | no enzyme, 4 h; solvent 0%, active enzyme control 100%;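 active = activation above the all-compound mean plus 3 SD, ignoring values outside control-based bounds, cut at about 4.8% in these data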;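 also: value is the 4 h activation minus the activation read at time zero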
EDANS interf: counter-screen for kallikrein-7 activators: EDANS-DABCYL interference, dose response; shares compounds with KLK7 zymogen act; EDANS-DABCYL peptide fluorescence interference, no enzyme; EC50, µM; 250 tested, 20% active; AID 720493;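 active = compounds that raise the fluorescence signal in this interference counterscreen, with EC50 at or below 10 µM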;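 also: intact quenched peptide substrate alone read at 355 nm excitation and 520 nm emission; signal is fluorescence gain from T0 to T4 after four hours at room temperature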
Large screens that a line does not name were inactive (follow-up assays come after a bar, where shown). In the library only some 2.9% were active in any assay of this set; here they are far more common.

COc1ccc(C)cc1NC(=S)N1CC(C)OC(C)C1 (stereo not drawn)	none
O=C(c1ccccc1Br)N1CCc2c([nH]c3ccccc23)C1	none
O=C(O)c1cc(-c2ccccc2)nc2nc(N3CCCCC3)sc12	KLK7 zymogen act 16 | KLK7 act conf 44 | EDANS-DABCYL int 41
CC(=O)Nc1cc2c(ccc3ccccc32)oc1=O	KLK7 zymogen act 23 | KLK7 act conf 48 | EDANS-DABCYL int 57
Cc1ccccc1NC(=O)COC(=O)COc1ccc2ccc(=O)oc2c1	KLK7 zymogen act 13.6 | KLK7 act conf 15.6 | EDANS-DABCYL int inactive | EDANS interf inactive
c1cncc(C2Nc3ccccc3-c3nc4ccccc4n32)c1 (stereo not drawn)	KLK7 zymogen act 55.7 | KLK7 act conf inactive | EDANS-DABCYL int 5.7
CC(=O)N1CCN(C(=O)CSc2cc(C)c(Br)cc2C)CC1	none
COc1ccc(/C=C(/NC(=O)c2ccccc2)C(=O)N/N=C/c2sccc2C)cc1	KLK7 zymogen act 24 | KLK7 act conf 152 | EDANS-DABCYL int 122
CC(=O)COc1c(-c2ccco2)oc2ccccc2c1=O	none
Nc1[nH]c(C(=O)c2ccc(Br)cc2)c(-c2ccc(Cl)cc2Cl)c1C(=O)NCCc1c[nH]c2ccccc12	none
COc1ccc(-c2cc(C3CCN(CC(O)C(F)(F)F)CC3)[nH]n2)cc1 (stereo not drawn)	none
CCOCCC(=O)Nc1ccc2c(c1)c(=O)n(C)n2-c1ccccc1F	KLK7 zymogen act 21 | KLK7 act conf 21 | EDANS-DABCYL int 22
O=C(CSc1nnc(-c2cccs2)o1)Nc1cc(Cl)cc(Cl)c1	none
CCN1C(=O)c2cccc3c(S(=O)(=O)NCc4cccnc4)ccc1c23	KLK7 zymogen act 53 | KLK7 act conf 71 | EDANS-DABCYL int 78
COc1ccc2[nH]c3c(c2c1)CCN[C@]31C(=O)N(C)c2ccccc21	none
COCCN1C=C(C(=O)OC)C(c2ccccc2Cl)C(C(=O)OC)=C1	KLK7 zymogen act 42 | KLK7 act conf inactive | EDANS-DABCYL int inactive
Cc1cc(OC(C)C(=O)NCc2ccccn2)c2c(C)cc(=O)oc2c1 (stereo not drawn)	KLK7 zymogen act 14 | KLK7 act conf inactive | EDANS-DABCYL int 12
Cc1[nH]nc2c1C(c1ccc(Br)cc1)N(c1ccccc1)C2=O (stereo not drawn)	none
COc1ccc(OC)c(N(CC(=O)NCCSC2CCCCC2)S(=O)(=O)c2ccccc2)c1	none
COc1ccc(N=C2Sc3ccccc3[C@@H]3C[C@H]4[C@H](CON4C)CN23)c(OC)c1	none
CCc1c(C)c2cc(Cl)c(O)c(CN(CC)CC)c2oc1=O	KLK7 zymogen act 53 | KLK7 act conf 73 | EDANS-DABCYL int 83
Cn1c(=O)c2c(-c3ccccc3)n(-n3cnnc3)cc2n(C)c1=O	KLK7 zymogen act 14 | KLK7 act conf inactive | EDANS-DABCYL int 6.8
COCCNC(=S)N(C)[C@H]1C[C@H]2c3[nH]c4ccccc4c3CCN2C(=O)[C@H]1[C@H](C)O	KLK7 zymogen act 51 | KLK7 act conf 33 | EDANS-DABCYL int 34
COc1ccc(OC)c2c(N3CCN(C)CC3)cc(C(F)(F)F)nc12	KLK7 zymogen act 13 | KLK7 act conf inactive | EDANS-DABCYL int 15
CC(=O)N1CCc2cc([N+](=O)[O-])ccc21	none
Cc1ccc(S(=O)(=O)c2c(N)n(CCC(C)C)c3nc4ccccc4nc23)cc1	none
CC(C)NC(=O)NC1CCN(CC(=O)Nc2ccc3c(c2)OCCO3)CC1	none
O=C(NCC1CCCO1)c1cc(-c2ccco2)nc2ccccc12 (stereo not drawn)	KLK7 zymogen act 59 | KLK7 act conf 67 | EDANS-DABCYL int 68
O=C(CSc1nnc(-c2ccccc2)n1Cc1ccco1)Nc1ccc(Oc2ccccc2)cc1	none
COCC(=O)N(C)[C@H]1C[C@H]2c3[nH]c4ccccc4c3CCN2C(=O)[C@H]1[C@H](C)O	KLK7 zymogen act 27 | KLK7 act conf 40 | EDANS-DABCYL int 42
Cc1cc(=O)[nH]c(SCc2nc3ncccn3c2Br)n1	KLK7 zymogen act 29 | KLK7 act conf inactive | EDANS-DABCYL int 15
COc1ccccc1-c1coc2c(CN3CCN(CCO)CC3)c(O)ccc2c1=O	KLK7 zymogen act 111 | KLK7 act conf 74 | EDANS-DABCYL int 81
O=C(CN1CCN(CC(=O)Nc2ccc3c(c2)OC2(CCCCC2)O3)CC1)Nc1cccc(F)c1	none
Cc1ccc2nc(-c3ccc(NC(=O)CSc4nnc(Cc5cccs5)n4C)cc3)sc2c1	KLK7 zymogen act 149.4 | KLK7 act conf 157.3 | EDANS-DABCYL int 86.4
CC(C)CN1C(=O)c2ccc(NC(=O)c3cccs3)cc2C1=O	KLK7 zymogen act 13 | KLK7 act conf inactive | EDANS-DABCYL int inactive
CCC(Oc1ccccc1)C(=O)Nc1cc(C)on1 (stereo not drawn)	none
CCCn1c(=N)c(C(=O)NC2CCCC2)cc2c(=O)n3cccc(C)c3nc21	KLK7 zymogen act 133 | KLK7 act conf inactive | EDANS-DABCYL int inactive
Cc1ccc(-c2nnc(SCc3ccc([N+](=O)[O-])cc3)n2-c2ccccc2)cc1	none
COc1ccc(-c2cc3ccc(OCC(C)=O)cc3oc2=O)cc1	KLK7 zymogen act 27 | KLK7 act conf inactive | EDANS-DABCYL int inactive
Cc1c(C)c2ccc(O)c(CN3CCCC3)c2oc1=O	KLK7 zymogen act 61 | KLK7 act conf 64 | EDANS-DABCYL int 66
Fc1ccc(-c2nc3cnccn3c2NC2CCCC2)cc1	KLK7 zymogen act 58 | KLK7 act conf 63 | EDANS-DABCYL int inactive | EDANS interf inactive
O=C(NNC(=S)Nc1ccc(Cl)c(Cl)c1)c1cccc([N+](=O)[O-])c1	none
O=C(/C=C/c1ccc(F)cc1)Nc1ccc2[nH]c(=O)[nH]c2c1	KLK7 zymogen act 35 | KLK7 act conf 101 | EDANS-DABCYL int 93
Cc1cc(OCC(=O)NC2CC2)c2c(C)c(C)c(=O)oc2c1	none
COc1ccc(C(Nc2ccccn2)c2c(NC(=O)c3ccco3)sc(C)c2C)cc1OC (stereo not drawn)	none
CN(C)CCNc1oc(-c2ccccc2F)nc1C#N	KLK7 zymogen act 57 | KLK7 act conf 30 | EDANS-DABCYL int 33
COc1ccc(Cl)c(-c2cc(C(=O)Nc3ccccc3)[nH]n2)c1	none
